# In all, about 330,000 compounds went through this assay and about 4,100 (1.2%) were called active. About 2% were inconclusive and are not listed. Only a selection was taken, and actives are over-represented in it overall. A number with no mark means an inactive call. The calls were made as follows: active = max response of -50% or lower; inconclusive = between -30% and -50%; inactive = -30% or higher.
# Target: Phosphatidylinositol 5-phosphate 4-kinase type-2 alpha (Homo sapiens) (UniProt P48426)
# Sequence (P48426 whole entry, looked up): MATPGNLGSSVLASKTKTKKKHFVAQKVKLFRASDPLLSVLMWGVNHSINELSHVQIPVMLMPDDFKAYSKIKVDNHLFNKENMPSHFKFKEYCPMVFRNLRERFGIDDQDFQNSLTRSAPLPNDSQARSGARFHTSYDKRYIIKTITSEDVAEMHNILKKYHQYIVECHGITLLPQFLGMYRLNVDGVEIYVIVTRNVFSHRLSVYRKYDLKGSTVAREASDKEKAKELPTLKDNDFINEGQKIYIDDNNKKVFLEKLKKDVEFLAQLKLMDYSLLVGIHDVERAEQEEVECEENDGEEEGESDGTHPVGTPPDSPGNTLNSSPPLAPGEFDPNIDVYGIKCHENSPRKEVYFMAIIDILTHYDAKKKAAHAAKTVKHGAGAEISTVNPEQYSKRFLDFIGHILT
# Assay: qHTS for Inhibitors of phosphatidylinositol 5-phosphate 4-kinase (PI5P4K); also: value at the top dose of about 77 µM
# Details: PI5P4Kalpha enzyme, ADP-Glo luminescence, 60 min; hits give low values
# From the text: In addition to finding PI5P, we discovered the type II phosphatidylinositol 5-phosphate 4-kinase (PI5P4K) family (alpha, beta, gamma isoforms) that catalyze the conversion of PI5P to PI(4,5)P2. Alternatively, PI(4,5)P2 can also be synthesized through phosphatidylinositol-4-phosphate (PI4P) by the type I phosphatidylinositol 4-phosphate 5-kinases (PI4P5K). These PI5P4K enzymes therefore represent one way by which cells can regulate endogenous PI5P levels and play important roles in insulin signaling and in stress responses.
# This proposal aims to identify and optimize specific modulators of human PI5P4K, phosphatidylinositol-5-phosphate 4-kinase (Type II PIPK), a family of kinases that regulate AKT signaling and tumor cell growth. In this project we aim to identify inhibitors of human PI5P4K using a quantitative high-throughput screening approach against the MLSMR containing ~400,000 small molecules.
# NIH Chemical Genomics Center [NCGC]
# NIH Molecular Libraries Probe Centers Network [MLPCN]
# Assay Submitter (PI): Atsuo Sasaki, Beth Israel Deaconess Medical Center
# 2 microL of PI5P4Kalpha/substrate buffer (columns 1-2, 5-48) are dispensed into Greiner white solid bottom 1536-well assay plates; column 3 receives only PI5P4Kalpha buffer as 0x substrate controls; column 4 receives only substrate buffer as 0x PI5P4Kalpha controls. Final assay buffer consists of 0.038 M HEPES pH 7.4, 0.28 mM EGTA, 0.1% CHAPS, and 5% DMSO (final concentration). Compounds are then transferred via Kalypsys pin tool equipped with 1536-pin array (10 nL slotted pins, V&P Scientific, San Diego, CA). Following addition of compound, 1 microL of ATP (5 microM final concentration, all columns) is added to initiate the reaction. ATP is diluted in an assay buffer consisting of 0.02 M HEPES pH 7.4, 60 mM MgCl2, 15 microM ATP, and 0.1% CHAPS. The plates are then incubated at room temperature for 60 minutes. ADP-Glo reagent 1 is added (2 microL) and plates incubated for 45 minutes, before ADP-Glo reagent 2 (4 microL) is added and plates incubated for 30 minutes. They are then transferred to a ViewLux high-throughput CCD imager (PerkinElmer) wherein single end-point measurements of luminescence are acquired using a clear filter.
# % is scaled to controls: 0 for no effect and ±100 for the full control effect.
row,SMILES,max response
1,CC(=O)c1c(C)[nH]c(C(=O)OCC(=O)Nc2sc3c(c2C#N)CCCC3)c1C,-6.62%
2,Cc1ccc(S(=O)(=O)Oc2ccc(/C=N/NC(=O)c3ccncc3)cc2)cc1,3.82%
3,C[N+](C)(C)CCOP(=O)([O-])OC[C@H](O)CO,-87.3% (active)
4,CCCCCNC(=O)C1C(=O)Nc2ccccc2C(=O)N1C(C)(C)C (stereo not drawn),-7.39%
5,CC1(C)Cc2ccccc2-c2[nH]c(=S)[nH]c(=O)c21,-19.7%
6,N#Cc1c(N2CCCCC2)nc(N)c2c(N)nc(SCC(=O)O)cc12,-86.9% (active)
7,CC1(C(=O)NS(=O)(=O)c2cccc(F)c2)CCN1C(=O)Cc1ccc(Cl)cc1Cl (stereo not drawn),-3.09%
8,Cn1nnnc1SCC(=O)Nc1nc2ccccc2s1,5.87%
9,O=c1[nH]c2ccccc2n2c(-c3ccccc3)nnc12,-92.9% (active)
10,COC(=O)[C@@]12C[C@@H](CC(=O)NCCCCc3ccccc3)C(=O)N(Cc3ccccc3)C1=CCC(C)(C)C2,14.2%
11,CCc1nc2c(OCc3ccc(C(=O)OC)cc3)cccn2c1N(C)C(=O)C(C)C,-5.01%
12,COc1cccc2c(C)c(C(=O)O)[nH]c12,-63.9% (active)
13,Cc1nc(C(F)(F)F)ccc1C(=O)N1CCC1(C)C(=O)NS(=O)(=O)c1ccccc1Cl (stereo not drawn),-2.74%
14,COC(=O)c1ccc2nc(C3CCCCC3)c(Cc3cccc(F)c3)n2c1,-0.596%
15,Cc1cc2nc(-c3ccc(Cl)cc3)c(Cc3cccc(F)c3)n2c(C)c1Br,-6.22%
16,CCSc1nc(C)c(CCOc2cccc(C)c2)c(=O)[nH]1,0.672%
17,CC(C)NC(=O)Nc1ccc2c(c1)C(=O)N([C@H](C)CO)C[C@H](C)[C@@H](CN(C)Cc1ccc(C(F)(F)F)cc1)OCCCC[C@@H](C)O2,10.4%
18,Nc1ncnc2c1ncn2[C@@H]1O[C@H](C(=O)NS(=O)(=O)c2c(Cl)nc3sccn23)[C@@H](O)[C@H]1O,-5.36%
19,CN1C(=O)/C(=C/c2ccco2)SC1=Nc1cccc(C(=O)O)c1,-16.9%
20,Cc1cc(NC(=O)COc2ccc([N+](=O)[O-])cc2)no1,-7.69%
21,COc1ccc2[nH]cc(CCN3C(=O)c4ccc(C(=O)O)cc4C3=O)c2c1,-70.3% (active)
22,C[C@H]1NS(=O)(=O)c2cc(Cl)ccc2O[C@@H]1c1ccccc1,4.12%

row,SMILES,max response
1,CC(C)N(Cc1nnc(-c2ccccc2Br)o1)C(=O)c1cc(Cl)nc2ccccc12,9.3%
2,Cc1cc(C(=O)N2CCCC2(C)C(=O)O)c(C)o1 (stereo not drawn),-1.39%
3,CC1(C(=O)Nc2ccc3c(c2)OCCO3)CSCC(=O)N1CCOc1ccccc1 (stereo not drawn),-1.05%
4,Cc1ccccc1-c1nc(NC(C)C)nc2cc(-c3ccccc3)sc12,8.32%
5,CC1(C(=O)NS(=O)(=O)c2ccccc2)CCN1C(=O)C1CCCCC1 (stereo not drawn),0.69%
6,COc1ccc(S(=O)(=O)c2c[nH]c(=S)[nH]c2=O)cc1Cl,-71.5% (active)
7,Cc1cccc(C)c1NC(=O)C(c1ccc(C(F)(F)F)cc1)n1c(=O)c(-c2ccco2)nc2ccccc21 (stereo not drawn),-54% (active)
8,CCOC(=O)C(Sc1ncc(C#N)c(N)n1)C(C)C (stereo not drawn),-50.3% (active)
9,Cc1ccccc1Nc1nnc(SCC(=O)c2cc3ccccc3o2)s1,-19.3%
10,CCCNC(=O)C1(C)CCCN(C(=O)c2oc3ccccc3c2C)C1 (stereo not drawn),-7.4%
11,CC(=O)N1Cc2cc(C(=O)NCc3cccc(F)c3)nc(-c3cccc(C4=CCCCC4)c3)c2[C@H]1CCO,12.2%
12,COc1cc2c(=O)n(C)c3ccccc3c2cc1OC,1.08%
13,CCc1nc2ccc(C(=O)N(C)CCN(C)C)cn2c1N(CC)CCOC,2.65%
14,O=C(Nc1ccc2c(c1)OCCO2)C1c2ccccc2OCC(=O)N1Cc1ccccn1 (stereo not drawn),6.39%
15,NC(=O)CSc1nnc(NC(=O)c2ccc3ccccc3c2)s1,-9.56%
16,CCCNC(=O)C1(C)CCN(Cc2ccc(Cl)c(Cl)c2)C1 (stereo not drawn),6.81%
17,COc1ccc(-c2nc3ccc(Br)cn3c2Cc2ccc(C)cc2)cc1OC,-8.6%
18,CCc1cccc(CC)c1N1C(=O)CC(Sc2ccccc2N)C1=O (stereo not drawn),0.428%
19,COc1ccccc1-c1cc(NC(C)=O)c2ncc(-c3ccc(F)cc3)n2c1,-5.85%
20,COc1cccc(CNC(=O)COC(=O)CN2C(=O)NC3(CCCCC3C)C2=O)c1 (stereo not drawn),-4.41%
21,CCOP(=O)(OCC)C(Cc1ccccc1)N=C(c1ccccc1)c1ccccc1 (stereo not drawn),10.7%
22,Cc1ccc([C@H]2N[C@]3(CCCN(CC4CCCCC4)C3=O)[C@H]3C(=O)N(Cc4ccccc4)C(=O)[C@@H]23)cc1,-7.84%

row,SMILES,max response
1,CCOC(=O)c1ccc(COC(=O)c2cc(=O)[nH]c3ccccc23)o1,0.0752%
2,CC1=C(C(=O)N2CCOCC2)CC(CC(=O)NCCCN(C)C)C(=O)N1Cc1ccc(C(C)(C)C)cc1 (stereo not drawn),1.54%
3,COc1ccc(N2C(=O)CC(Nc3ccc(F)cc3)C2=O)c([N+](=O)[O-])c1 (stereo not drawn),-6.93%
4,COc1cccc(-c2cc(NC(C)=O)c3ncc(-c4cccc(C(C)=O)c4)n3c2)c1,-0.237%
5,CCOC(=O)C=Cc1ccc(C(=O)OCC)[nH]1,2.97%
6,COc1cc(NC(=O)c2cc(-c3ccc(F)cc3OC(C)C)n[nH]2)cc(OC)c1OC,-6.5%
7,COc1cccc2sc(N(CCCN(C)C)C(=O)C(c3ccccc3)c3ccccc3)nc12,12.8%
8,C[C@@H]1C[C@@H]2O[C@H]2/C=C\C=C\C(=O)Cc2c(Cl)c(O)cc(O)c2C(=O)O1,-50.5% (active)
9,O=[n+]1c2c(n([O-])c3cc(Br)ccc31)CCC2,-56.6% (active)
10,COC(=O)[C@@]12C[C@@H](CC(=O)N3CCC(c4ccccc4)CC3)C(=O)N(Cc3ccccc3)C1=CCC(C)(C)C2,3.29%
11,COc1ccc(S(=O)(=O)Nc2ccc3c(c2)OCO3)cc1Cl,-4.52%
12,COC(=O)[C@@]12C[C@@H](CC(=O)N3CCCCC3)C(=O)N(Cc3ccc4c(c3)OCO4)C1=CCC(C)(C)C2,-2.52%
13,COc1cc(/C=C2/C(=O)NN(c3cccc(Cl)c3)C2=O)cc(Br)c1O,-54.1% (active)
14,COc1cc(Cn2c3ccc(NC(=O)CC(C)c4ccccc4)cc3c(=O)n2C)ccc1F (stereo not drawn),2.27%
15,OC(c1ccc(F)cc1)c1ncc(-c2cccc(C(F)(F)F)c2)[nH]1 (stereo not drawn),16.6%
16,CC(=O)c1cccc(-c2cnc3c(NC=O)cc(-c4cccc(C(=O)N(C)C)c4)cn23)c1,-9.37%
17,Cc1ccc(N2NC(=O)/C(=C/C=C/c3ccco3)C2=O)cc1C,-13.7%
18,O=C(N/N=C/c1ccc(Cl)cc1)c1nc2ccc([N+](=O)[O-])cc2c(=O)[nH]1,-60.4% (active)
19,CSc1ncnc2c1ncn2CCCNCC(C)c1ccccc1 (stereo not drawn),-2.55%
20,CCCOc1ccc(F)cc1-c1cc(C(=O)NCc2ccc(F)cc2)[nH]n1,3.63%
21,CN(C)C(=O)N=NC(=O)N(C)C,-58.3% (active)
22,CC(=O)c1ccc(-c2cnc3c(NC=O)cc(-c4cccc(NS(C)(=O)=O)c4)cn23)cc1,-83.7% (active)

row,SMILES,max response
1,COC(=O)c1ccc2nc(-c3ccc(Cl)cc3)c(Cc3cccc(F)c3)n2c1,7.01%
2,O=C(NCc1cccnc1)c1cc(C2CCCN(C(=O)CCCc3ccccc3)C2)on1 (stereo not drawn),1.02%
3,COc1cc2c(C(=O)O)c(C)n(C)c2c2ccccc12,-2.64%
4,O=C1CC(c2ccccc2)=NN1c1ccc([N+](=O)[O-])cc1,-52.7% (active)
5,O=[N+]([O-])c1cc(S(=O)(=O)Nc2cccc(Cl)c2)ccc1N=Nc1c(O)[nH]c2ccccc12,-75.5% (active)
6,C[C@H]1CN(c2ccc(Br)cc2)C(=O)[C@@H]1CC(=O)Nc1ccc(Br)cc1,-1.71%
7,O=[N+]([O-])c1ccc(C=NN=Cc2ccc([N+](=O)[O-])cc2)cc1,-4.59%
8,CCc1nc2c(OCCOc3ccccc3)cccn2c1N(C)C(=O)c1cccs1,-2.92%
9,O=C(NC(c1ccc(-c2ccccc2)cc1)c1cnccn1)C1CCN(CCOc2ccc(Cl)cc2Cl)CC1 (stereo not drawn),31%
10,CCOC(=O)[C@]12CCCC=C1N(Cc1ccc(Cl)cc1Cl)C(=O)[C@H](CC(=O)N1CCCCC1)C2,12%
11,O=C(NC1=CC(=O)c2ccccc2C1=O)c1ccccc1,-2.02%
12,Cc1cc(C(=O)N/N=C/c2ccc(O)c([N+](=O)[O-])c2)c(C)n1-c1ccc(F)cc1,-71% (active)
13,N#Cc1c(-c2cccs2)nc(SCC(=O)c2ccc(Br)cc2)[nH]c1=O,-61.8% (active)
14,O=C(COc1ccc(-n2cnnn2)cc1)Nc1ccccc1Cl,-51.4% (active)
15,O=C(CNC(=O)c1ccc(Br)o1)Nc1ccccc1,-2.2%
16,COc1ccc(C(C)(O)c2nc(-c3cc(F)cc(F)c3)cs2)cc1 (stereo not drawn),30.3%
17,CN1CCN(C(=O)c2ccc(-c3cc4nc(NCc5cccnc5)n(C)c(=O)c4s3)cc2)CC1,2.18%
18,CCOC(=O)C(C(=O)c1ccccc1)C(c1ccccc1)c1nccc2ccccc12 (stereo not drawn),-6.07%
19,CCCCNC(=O)C[C@@H]1C[C@@]2(C(=O)OCC)CCC=C2N(Cc2ccco2)C1=O,-0.539%
20,Cc1ccc(S(=O)(=O)N2CCN(CC(=O)N/N=C/c3cc([N+](=O)[O-])ccc3Cl)CC2)cc1,4.76%
21,COc1ccc(S(=O)(=O)N(C)CC(=O)N2CCCC2)cc1Cl,-1.95%
22,O=C(COc1ccccc1Cl)Nc1ccc(C(=O)c2ccc(C(=O)O)cc2)cc1,-70.5% (active)
